# Assay outcomes: PubChem, National Center for Advancing Translational Sciences (NCATS)
# Most compounds without a hit are left out; they make up all but 9.3% or so of the library.
# FMDV antiviral: foot and mouth disease virus antiviral activity | FMDV antiviral cell-based qHTS | Potency, µM (doses to about 57.9 µM), for the others: top-dose activity change, negative = inhibition, most hits filed as inhibitors | 410,000 compounds, 1.2% hits | AID 1159524; calls by dose curve; tested in HEK293T cells; note: read-out not given here; potency is the fitted concentration of half-maximal effect; nearly all actives have a fitted effect of over 45% in size
# HCMV antiviral: inhibitors of human cytomegalovirus. 410,000 compounds, 4.5% hits. activity change, negative = inhibition, % at 57.5 µM. HFF cells, HCMV-luciferase reporter, 72 h; active compounds read low. AID 1259415; in the data active = activity change below about -60%; inconclusive = no clear call, values can overlap the other calls; inactive = above about -39%
#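 Inhibition of viral replication was scored as loss of reporter luminescence in HFFs infected with HCMV-luciferase (MOI 1 PFU/cell) for 72 h; compounds tested at 2 doses, normalized to buffer and Salinomycin controls.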
# HCV inh: inhibitors of hepatitis C virus infection; Huh7.5.1 HCVcc-Cre infection, luciferase reporter, 44 h; 340,000 compounds, 3.4% hits; AID 651820; Potency, µM (titrated, usually from 41.8 µM), inactives show top-dose activity change, negative = inhibition, actives largely listed as inhibitors; note: potency is the fitted concentration of half-maximal effect
#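 Luciferase read-out (15 sec integration) after a 15 min room-temperature substrate step quantifies HCVcc-Cre infection. Cells, 1,000 per well, had compound added 4 h post-plating, then virus at ~0.5 moi, and were cultured 44 h.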
# VACV Venus inh: vaccinia inhibition (Venus reporter) | Vaccinia virus Venus reporter expression, fluorescence | Potency, µM (highest dose often 36.5 µM), for inactives: at the highest dose activity change, negative = inhibition, usual class: inhibitors | 330,000 compounds, 0.46% hits; calls by dose curve; tested in A549 cells; note: potency is the fitted concentration of half-maximal effect; nearly all actives have a fitted effect of over 30% in size
# Sm TGR inh: inhibitors of Schistosoma mansoni thioredoxin glutathione reductase; Q962Y6; purified TGR, DTNB reduction, TNB absorbance 405 nm; Potency, µM (titrated, usually from 114 µM), for inactives: at the top dose activity change, negative = inhibition, usual class: inhibitors; 360,000 compounds, 3% hits; note: potency is the fitted concentration of half-maximal effect; nearly all actives have a fitted effect of over 60% in size
#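 First, TGR (20 nM dispensed) and NADPH were mixed with compound. Second, a 15 min room-temperature incubation followed. Third, further NADPH and then DTNB were added to start the reaction. Finally, TNB absorbance was monitored kinetically.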
# Vaccinia mCherry: vaccinia inhibition (mCherry reporter). Potency, µM (titrated, usually from 36.5 µM), for inactives: at the top dose activity change, negative = inhibition, hits mostly inhibitors. 310,000 compounds, 0.63% hits. Vaccinia virus mCherry reporter infection, fluorescence. AID 720579; calls by dose curve; tested in A549 cells; note: potency is the fitted concentration of half-maximal effect; nearly all actives have a fitted effect of over 35% in size
# * = called active by the depositor; i = inactive; ? = inconclusive; . = no result given; [ ] = remark or other dose. Unless noted, calls come from the whole dose curve; as a rule, active = well fitted curve in the direction sought with a large enough effect; inconclusive = small, poorly fitted or top-dose-only effect, or another doubt; inactive = no such curve, though single readings can be large; an effect the other way counts as inactive or inconclusive. % is set by controls: 0 for no effect and ±100 for the full control effect.
SMILES,FMDV antiviral,HCMV antiviral,HCV inh,VACV Venus inh,Sm TGR inh,Vaccinia mCherry
COc1ccc(CN2CC(COCc3ccccc3)Oc3ccccc3S2(=O)=O)cc1 (stereo not given),?,1,?,-4%,.,-29%
COC(=O)C1=C(c2ccc(-c3ccccc3)c(F)c2)C[C@@H]2CC[C@H]1N2C(=O)N1CCCC1,-8%,-72*,2.8µM*,?,4%,22µM*
COc1ccccc1NC(=O)Nc1nc(CC(=O)NCc2ccc(F)cc2)cs1,40µM*,-40,7.1µM*,?,-13%,?
CCN(CC)C(=O)C1=C(C)Nc2nc3ccccc3n2C1c1cccc(OC)c1 (stereo not given),-7%,8,-4%,?,-1%,-12%
Cc1cc(C)cc(NC(=O)CSCn2nnc3c(=O)[nH]c(Cc4ccc(F)cc4)nc32)c1,-9%,0,.,-15%,1%,-13%
COc1cccc(C(=O)NCCS(=O)(=O)NCc2cccs2)c1,9%,-26,-2%,-12%,0%,-13%
O=S(=O)(c1cc(F)ccc1F)N1CCN(c2ncnc3ccccc23)CC1,10µM*,?,3.2µM*,.,.,.
Cc1ccc(N2CC(O)Cn3c2nc2c3c(=O)n(C)c(=O)n2C)cc1 (stereo not given),-15%,-25,13%,.,80%,.
COc1ccccc1NC(=O)CSc1nc2c(sc3ccccc32)c(=O)n1CCN(C)C,-9%,46,8%,-12%,2%,-25%
Cc1cc(C(=O)COc2cccc([N+](=O)[O-])c2)c(C)n1C1CC1,19%,?,11µM*,.,-35%,.
O=C1N(Cc2cccc(Cl)c2)C[C@@H]2C[C@@H](c3cccn3-c3cccnc3)N3CCC[C@@]123,?,-86*,10µM*,-11%,0%,-13%
Cc1ccccc1C(=O)NNC(=O)/C=C\C(=O)O,-17%,-21,3%,.,2µM*,.
Cc1ccc(C2C(C#N)=C(N)SC(N)=C2C#N)o1,.,.,.,.,22µM*,.
CC(=O)Oc1ccc([N+](=O)[O-])cc1N1C(=O)c2ccccc2C1=O,-16%,-8,31%,-11%,-15%,-10%
COC1/C=C/C=C(\C)Cc2cc(O)c(Cl)c(c2)N(C)C(=O)CC(OC(=O)C(C)C)C2(C)OC2C(C)C2CC1(O)NC(=O)O2 (stereo not given),0%,-91*,16%,?,.,-3%
COc1ccccc1C1CCCN1Cc1nc(-c2ccc(C)s2)oc1C (stereo not given),-20%,-99*,?,36%,?,?
Cn1c(=O)c(=O)n(C)c2cc(N3CCOCC3)c(NS(=O)(=O)c3ccc(Br)cc3)cc21,4%,-16,-6%,-9%,25µM*,-10%
COc1cccc(CCNC(=O)CC2C(=O)NCCN2CC(C)(C)C)c1 (stereo not given),-9%,-24,4%,-12%,?,i
O=C1/C(=C\c2cccnc2)N2CCC1CC2,10%,-7,7%,-15%[7.34 µM],2%,-7%[7.34 µM]
CCc1cc(C(=O)NCC(c2ccco2)N2CCCCC2)sc1C (stereo not given),-13%,?,-22%,.,-22%,.
FC(F)Sc1ccc(-n2c(-c3ccc(Cl)cc3)c[n+]3c2CCC3)cc1,-25%,-25,5%,-3%,22%,-1%
CCOC(=O)c1c(C)[nH]c(C)c1S(=O)(=O)NCCN1CCN(c2cc(Cl)ccc2C)CC1,7%,-72*,-19%,.,-8%,.
Cc1nnc(SCC(=O)Nc2ccc([N+](=O)[O-])cc2)n1CC1CCCO1 (stereo not given),38%,-30,16%,1%,9%,i
O=C(NC1CCCc2ccccc21)c1ccc(Br)cc1 (stereo not given),12%,-17,-19%,-20%,4%,-11%
CCc1ccc(/C=C2\SC(=S)N(CCC(=O)N3CCN(C)CC3)C2=O)cc1,22%,-36,10%,10µM*,5%,?
Cc1ccc(Cl)cc1N1CCN(C(=O)c2ccc3c(c2)CCN3S(C)(=O)=O)CC1,.,-66*,.,.,0%,.
O=C(CCN1C(=O)/C(=C/c2ccccc2Cl)SC1=S)NCCc1ccc(O)cc1,-5%,-101*,?,.,-5%,.
CCC(=O)Nc1sccc1C(=O)OC,5%,57,1%,.,2%,.
CCOC(=O)c1sc2nc(CC(=O)OC)nc(NCCN(CC)CC)c2c1C,-11%,-31,11µM*,-26%,-16%,-19%
